In PubChem BioAssay:
Calls of active or inactive are those of the source. Unless noted, how the calls were made is not given here.

Key:
[1] = tested on: Wnt5a (protein binding on small-molecule microarray); assay: Wnt5a binders on small-molecule microarray, primary screen, biophysical, 635/667 nm fluorescence (AID 1142); conditions: 635 nm fluorescence, higher = more signal;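 further: fluorescence read at 667 nm with signal to noise per printed feature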
[2] = cell viability in Huh7 cells, primary screen, cytotoxicity control for HCV replication inhibitor project, CellTiter-Glo luminescence, basal, 48 h (AID 1143); conditions: Huh7 HCV replicon, higher = more signal, called active from +8 up or from −8 down;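 further: Huh7 hepatoma cells carrying a hepatitis C replication reporter with no stimulus; test concentration not given here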
[3] = P. aeruginosa biofilm formation inhibitors, primary screen, PAO1 strain, BacTiter-Glo luminescence, LB-PBS (AID 1144); conditions: 12 h, higher = more signal
[4] = CREB reporter modulators without forskolin, primary screen, cell-based, PC12, CRE-LacZ reporter, unstimulated (AID 1145); conditions: no forskolin, luminescence, 4.5 h, higher = more signal, called active from +8 up or from −8 down
[5] = CREB reporter modulators under forskolin, primary screen, cell-based, PC12, CRE-LacZ reporter, forskolin-stimulated (AID 1146); conditions: luminescence, 4.5 h, higher = more signal, called active from +8 up or from −8 down;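 further: PC12 cells with 6xCRE LacZ reporter stimulated by forskolin 10 µM; beta-galactosidase reporter signal reflecting CREB driven transcription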
[6] = target: Streptavidin (Streptomyces avidinii) (UniProt P22629); assay: streptavidin binders on small-molecule microarray, primary screen, artefact control for SMM compound annotation, biophysical, 635/667 nm fluorescence (AID 1147); conditions: streptavidin binding, higher = more signal;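 further: signal reflects streptavidin binding to arrayed compounds as a control protein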
[7] = small-molecule binders of probe aInhba, primary screen, biochemical, small-molecule microarray, 635/667 nm fluorescence (AID 1148); conditions: higher = more signal;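 further: score merges 667nm spot fluorescence with signal-to-noise for antibody binding to printed compounds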
[8] = target: Torsin-1A (Homo sapiens) (UniProt O14656); assay: torsin A binders from cell lysate, primary screen, small-molecule microarray, wild-type, 635/667 nm (AID 1149); conditions: COS7 hTOR1A-WT lysate, 635 nm fluorescence, higher = more signal
[9] = target: Torsin-1A (Homo sapiens) (UniProt O14656); assay: small-molecule binders of mutant TOR1A in lysate, primary screen, cell lysate, small-molecule microarray, COS7 lysate, 635/667 nm fluorescence (AID 1150); conditions: COS7 hTOR1A mutant lysate, 635 nm fluorescence, higher = more signal;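 further: score pools 667 nm emission and signal to noise measuring lysate protein binding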
[10] = tested on: Sonic hedgehog protein (Shh); assay: small-molecule binders of Shh protein, primary screen, biochemical, small-molecule microarray, 635/667 nm fluorescence (AID 1151); conditions: small-molecule microarray binding, 635 nm fluorescence; higher = more signal;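 further: Shh protein binding to compounds spotted on small-molecule microarray slides; score combines spot fluorescence intensity with signal-to-noise across triplicate slides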
[11] = E. coli DRC41 culture turbidity changes, primary screen, E. coli filamentation inducer project, strain DRC41, OD650, 48 h (AID 1152);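 further: E. coli MC1000 strain DRC41 lacking acrAB efflux pump and sulA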; conditions: E. coli DRC41 (acrAB sulA), higher = more signal, called active from +8 up or from −8 down
[12] = small-molecule binders of probe aLefty1, primary screen, biochemical, small-molecule microarray, 635/667 nm fluorescence (AID 1153); conditions: higher = more signal;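 further: score merges spot fluorescence with signal-to-noise ratio from the scanned slide images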
[13] = PSAC antagonists in infected red cells, primary screen, cell-based, P. falciparum Indochina, OD700, 1 h (AID 1154); conditions: P. falciparum Indochina infected RBC osmotic lysis, higher = more signal, called active from +8 up or from −8 down
[14] = PSAC antagonists in infected red cells, primary screen, cell-based, P. falciparum Indochina, OD700, 2 h (AID 1155);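 further: lysis reports solute entry through the parasite surface anion channel PSAC; channel blockers reduce lysis of infected cells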; conditions: P. falciparum Indochina infected erythrocytes, osmotic lysis OD700; higher = more signal, called active from +8 up or from −8 down
[15] = osmotic lysis modulators in infected erythrocytes, primary screen, PSAC antagonist project, cell-based, P. falciparum Indochina, OD700, 3 h (AID 1156); conditions: higher = more signal, called active from +8 up or from −8 down
[16] = PSAC antagonists in infected red cells, primary screen, cell-based, P. falciparum Indochina, OD700, 18 h (AID 1157); conditions: P. falciparum Indochina infected erythrocytes, osmotic lysis OD700, 18 h; higher = more signal, called active from +8 up or from −8 down
[17] = modulators of S6 phosphorylation in cells, primary screen, cell-based, A549, cytoblot, luminescence, serum-stimulated (AID 1158); conditions: A549 phospho-S6 cytoblot, 5 h, higher = more signal;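 further: serum-stimulated A549 lung adenocarcinoma cells; signal is phosphorylated S6 detected by cytoblot immunostaining with HRP secondary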
[18] = target: NADPH oxidase 2 (Homo sapiens) (UniProt P04839); assay: NOX2-dependent H2O2 signal modulators, primary screen, NOX inhibitor project, cell-based, HEK293-NOX2, PMA-stimulated, Amplex Red fluorescence (AID 1159); conditions: 45 min, higher = more signal, called active from +8 up or from −8 down; further: test concentration not given here
[19] = target: NADPH oxidase 4 (Homo sapiens) (UniProt Q9NPH5); assay: NOX4-dependent H2O2 signal modulators, primary screen, NOX inhibitor project, cell-based, HEK293-NOX4, tetracycline-induced, Amplex Red fluorescence (AID 1160); conditions: 45 min, higher = more signal, called active from +8 up or from −8 down
[20] = target: NADPH oxidase 5 (Homo sapiens) (UniProt Q96PH1); assay: NOX5-dependent H2O2 signal modulators, primary screen, NOX inhibitor project, cell-based, HEK293-NOX5, Amplex Red fluorescence (AID 1161); conditions: HEK293-NOX5, ionomycin, 45 min, higher = more signal
Chain of NADPH oxidase 5 (Homo sapiens) (Q96PH1 whole entry, looked up): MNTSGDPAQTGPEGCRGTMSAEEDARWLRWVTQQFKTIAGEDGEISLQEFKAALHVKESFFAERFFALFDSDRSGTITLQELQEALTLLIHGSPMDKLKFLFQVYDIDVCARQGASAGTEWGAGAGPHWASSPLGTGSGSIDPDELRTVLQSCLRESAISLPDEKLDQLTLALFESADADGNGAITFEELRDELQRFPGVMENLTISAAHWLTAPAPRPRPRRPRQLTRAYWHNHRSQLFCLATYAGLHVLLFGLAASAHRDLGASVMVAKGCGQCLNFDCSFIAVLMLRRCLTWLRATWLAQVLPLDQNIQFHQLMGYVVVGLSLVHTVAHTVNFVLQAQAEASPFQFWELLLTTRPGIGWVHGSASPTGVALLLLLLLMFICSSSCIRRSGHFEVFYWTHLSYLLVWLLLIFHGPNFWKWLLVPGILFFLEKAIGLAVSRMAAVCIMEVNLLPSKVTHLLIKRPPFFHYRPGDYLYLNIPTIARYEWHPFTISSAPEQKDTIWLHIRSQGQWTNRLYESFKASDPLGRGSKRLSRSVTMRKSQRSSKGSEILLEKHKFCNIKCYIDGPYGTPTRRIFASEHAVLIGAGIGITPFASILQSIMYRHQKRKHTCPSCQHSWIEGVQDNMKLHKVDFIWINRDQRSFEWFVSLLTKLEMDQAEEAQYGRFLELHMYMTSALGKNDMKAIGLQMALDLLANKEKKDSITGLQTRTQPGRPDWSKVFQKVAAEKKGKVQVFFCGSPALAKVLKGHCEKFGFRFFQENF

Chain of Streptavidin (Streptomyces avidinii) (P22629 whole entry, looked up): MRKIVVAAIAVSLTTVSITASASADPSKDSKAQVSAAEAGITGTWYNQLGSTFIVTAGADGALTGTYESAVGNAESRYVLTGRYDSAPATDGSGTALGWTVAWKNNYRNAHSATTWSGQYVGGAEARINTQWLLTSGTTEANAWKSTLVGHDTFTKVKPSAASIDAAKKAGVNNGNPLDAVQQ
Chain of NADPH oxidase 2 (Homo sapiens) (P04839 whole entry, looked up): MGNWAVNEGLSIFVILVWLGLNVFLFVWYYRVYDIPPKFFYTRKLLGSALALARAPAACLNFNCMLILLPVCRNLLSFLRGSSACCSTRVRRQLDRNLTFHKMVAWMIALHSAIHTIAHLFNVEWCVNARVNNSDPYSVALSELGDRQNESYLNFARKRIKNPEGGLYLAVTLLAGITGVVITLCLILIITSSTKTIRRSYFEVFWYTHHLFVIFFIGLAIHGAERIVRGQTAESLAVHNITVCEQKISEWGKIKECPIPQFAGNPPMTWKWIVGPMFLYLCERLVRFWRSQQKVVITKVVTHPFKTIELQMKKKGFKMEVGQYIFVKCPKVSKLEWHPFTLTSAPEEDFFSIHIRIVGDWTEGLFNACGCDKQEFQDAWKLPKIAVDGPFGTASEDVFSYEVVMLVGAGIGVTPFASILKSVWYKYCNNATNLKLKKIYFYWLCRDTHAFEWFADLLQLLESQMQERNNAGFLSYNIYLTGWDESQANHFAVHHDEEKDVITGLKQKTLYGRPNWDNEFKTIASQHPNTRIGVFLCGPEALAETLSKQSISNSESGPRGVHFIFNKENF
Chain of NADPH oxidase 4 (Homo sapiens) (Q9NPH5 whole entry, looked up): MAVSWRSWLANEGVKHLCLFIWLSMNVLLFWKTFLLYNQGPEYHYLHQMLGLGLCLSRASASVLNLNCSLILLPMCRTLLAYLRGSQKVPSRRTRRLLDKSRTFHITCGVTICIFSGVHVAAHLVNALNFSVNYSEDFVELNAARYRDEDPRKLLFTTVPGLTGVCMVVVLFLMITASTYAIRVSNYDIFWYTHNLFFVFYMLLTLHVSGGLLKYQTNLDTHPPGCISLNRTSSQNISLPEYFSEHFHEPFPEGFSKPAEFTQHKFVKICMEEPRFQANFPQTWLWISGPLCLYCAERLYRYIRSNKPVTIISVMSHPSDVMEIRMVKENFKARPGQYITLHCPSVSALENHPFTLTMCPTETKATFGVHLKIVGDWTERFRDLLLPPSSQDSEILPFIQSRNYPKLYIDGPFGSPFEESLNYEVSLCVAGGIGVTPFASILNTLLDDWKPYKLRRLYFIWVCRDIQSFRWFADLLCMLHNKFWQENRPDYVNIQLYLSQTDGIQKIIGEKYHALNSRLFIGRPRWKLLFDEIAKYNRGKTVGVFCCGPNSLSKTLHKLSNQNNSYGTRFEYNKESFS
Chain of Torsin-1A (Homo sapiens) (O14656 whole entry, looked up): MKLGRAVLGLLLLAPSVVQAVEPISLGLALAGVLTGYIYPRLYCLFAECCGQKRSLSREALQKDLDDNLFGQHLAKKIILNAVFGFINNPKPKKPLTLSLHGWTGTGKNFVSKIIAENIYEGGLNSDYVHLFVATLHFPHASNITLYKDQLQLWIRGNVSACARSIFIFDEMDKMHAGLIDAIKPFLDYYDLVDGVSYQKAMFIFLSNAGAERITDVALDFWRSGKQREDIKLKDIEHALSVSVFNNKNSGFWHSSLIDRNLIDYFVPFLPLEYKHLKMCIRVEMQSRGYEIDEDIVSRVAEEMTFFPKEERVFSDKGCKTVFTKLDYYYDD

Row | Structure (SMILES) | composite z-score [1] | z-score [2] | z-score [3] | z-score [4] | z-score [5] | composite z-score [6] | composite z-score [7] | composite z-score [8] | composite z-score [9] | composite z-score [10] | z-score [11] | composite z-score [12] | z-score [13] | z-score [14] | z-score [15] | z-score [16] | z-score [17] | z-score [18] | z-score [19] | z-score [20]
1 | CC(C)C[C@@H]1NC(=O)[C@H]2C[C@@H](C(=O)NCCCCCN)[C@@H](c3cccc(OCCO)c3)N2C1=O | -0.0295 | -0.707 (inactive) | -0.887 (inactive) | 0.273 (inactive) | -0.673 (inactive) | -0.174 | -0.008 | 0.67 | 0.207 | -0.414 | 1.25 (inactive) | -0.0172 | 3.07 (inactive) | -0.328 (inactive) | 2.27 (inactive) | -2.15 (inactive) | 2.13 | 1.33 (inactive) | 0.993 (inactive) | 2.1
2 | CCOC(=O)C[C@H]1[C@H](OC(=O)c2ccccc2-c2ccccc2)[C@@H](NC(=O)c2ccc3ccccc3n2)c2cc(OCCCO)ccc2N1C(=O)c1ccccc1 | 0.233 | -0.0416 (inactive) | 1.12 (inactive) | 2.57 (inactive) | 0.655 (inactive) | -0.197 | -0.0933 | -0.0653 | 0.182 | 1.37 | -1.04 (inactive) | 0.0355 | 1.35 (inactive) | 0.496 (inactive) | 0.667 (inactive) | 0.305 (inactive) | -0.35 | 0.838 (inactive) | 1.23 (inactive) | 2.31
3 | CN1C(=O)C2C=CC(C(O)c3ccc(I)cc3)N(Nc3ccccc3)C2C1=O (stereo not given) | 0.377 | 0.134 (inactive) | -0.507 (inactive) | 1.77 (inactive) | 1.34 (inactive) | 1.76 | -0.0209 | 0.338 | 0.696 | -0.0996 | -1.97 (inactive) | 0.195 | 1.9 (inactive) | 1.27 (inactive) | 1.04 (inactive) | 1.12 (inactive) | -0.919 | -0.874 (inactive) | -5.01 (inactive) | -4.14
4 | CO[C@H]1O[C@H](CO)[C@@H](OC(=O)Nc2cccc(F)c2)[C@H](OC(=O)Nc2ccccc2-c2ccccc2)[C@H]1OC(=O)Nc1ccccc1-c1ccccc1 | 0.828 | -5.99 (inactive) | 0.0177 (inactive) | 0.951 (inactive) | -0.986 (inactive) | 0.379 | 0.208 | 0.937 | 0.663 | 1.23 | -0.732 (inactive) | 0.302 | 4.41 (inactive) | 1.22 (inactive) | -2.85 (inactive) | 0.937 (inactive) | -0.309 | -5.73 (inactive) | -1.02 (inactive) | -1.21
5 | C=CCN1C(=O)[C@@]2(O[C@@H](CCO)[C@H]([Si](C)(C)c3ccc(OC)cc3)[C@H]2C)c2cc(N3CCOC3=O)ccc21 | -0.0317 | -7.42 (inactive) | -0.202 (inactive) | 6.34 (inactive) | -3.56 (inactive) | 0.0828 | -0.0695 | -0.0921 | 0.543 | -0.285 | 0.232 (inactive) | -0.152 | 24.6 (active) | 12.6 (active) | 0.28 (inactive) | 2.21 (inactive) | 0.309 | -2.41 (inactive) | 1.35 (inactive) | -1.52
6 | O=C(NCC(O)CO)[C@@]1(CCS(=O)(=O)c2ccccc2)COC(c2ccc(OCCCO)cc2)=N1 (stereo not given in full) | 0.556 | -1.2 (inactive) | 0.063 (inactive) | 0.33 (inactive) | 0.0138 (inactive) | 0.985 | 0.228 | 1.13 | 1.91 | -0.504 | 0.457 (inactive) | 0.467 | 29.3 (active) | 22.3 (active) | 1.7 (inactive) | 2.91 (inactive) | -0.245 | 0.299 (inactive) | 1.77 (inactive) | 1.51
7 | O=C1O[C@H](c2ccccc2)[C@H](c2ccccc2)N2[C@H]1[C@@H](C(=O)O)[C@]1(C(=O)Nc3ccc(C#CC4(O)CCCCCC4)cc31)[C@H]2c1ccc(O)cc1 | -0.243 | -3.06 (inactive) | -2.13 (inactive) | -1.29 (inactive) | -1.14 (inactive) | -0.467 | -0.152 | -0.449 | 0.198 | -0.335 | 2.05 (inactive) | 0.0355 | -0.224 (inactive) | -0.925 (inactive) | -2.31 (inactive) | -1.16 (inactive) | 1.65 | 0.867 (inactive) | -0.353 (inactive) | -1.06
8 | C[C@]1(C(=O)NCC(F)(F)F)c2ccccc2C(=O)N(Cc2ccccc2)[C@H]1c1ccc(CO)cc1 | -0.398 | -1.48 (inactive) | -0.0817 (inactive) | -0.179 (inactive) | 0.112 (inactive) | -0.726 | -0.0719 | -0.938 | 0.808 | -1.32 | 0.588 (inactive) | 0.382 | 2.28 (inactive) | 0.0336 (inactive) | -0.201 (inactive) | -0.162 (inactive) | -0.617 | -0.0434 (inactive) | 0.431 (inactive) | 0.17
9 | O=C(CS)NCCCCCNC(=O)[C@@H]1C[C@@H]2C(=O)N[C@@H](Cc3ccccc3)C(=O)N2[C@@H]1c1cccc(OCCO)c1 | 0.409 | -0.497 (inactive) | -0.042 (inactive) | 0.7 (inactive) | 0.432 (inactive) | -0.0307 | -0.787 | 0.7 | 1.31 | 1.49 | -0.145 (inactive) | -1.01 | 2.5 (inactive) | 0.148 (inactive) | -0.395 (inactive) | -0.0429 (inactive) | -0.16 | 1.73 (inactive) | 0.924 (inactive) | 0.226
